For 37 compounds, cytotoxicity call results are on record in the antibiotic and cytotoxicity screens of Wong et al. (2023).

About 3,300 (8.5%) of roughly 39,000 compounds were called active. Many of the other results were omitted from the sample, so actives are more common in it than they were.

This experiment concerns HepG2. The experiment can be described thus: cytotoxicity call (relative viability < 0.9). Particulars: 10 µM.
For `NC(=O)[C@H]1C[C@@H]2C=C[C@H]1C2`, the cytotoxicity call was “inactive”.

Regarding `CC(=O)N[C@@H]1[C@@H](O)[C@H](O)[C@H](CO)O[C@@H]1O`, the cytotoxicity call is “inactive”.

On to `CCOC(=O)[C@H]1C/C=C/C[C@H](C(=O)OCC)C(=O)O[C@H]2[C@@H](OC)O[C@H](CO)[C@@H](OC(=O)c3c(OC)cccc3OC)[C@@H]2OC1=O`, for which the cytotoxicity call is “inactive”.

Regarding `C[C@@H]1CCCCO[C@H](CN(C)S(=O)(=O)c2ccc(F)cc2)[C@@H](C)CN([C@@H](C)CO)C(=O)c2cc(NC(=O)Cc3ccccc3)ccc2O1`, the cytotoxicity call is “active”.

As for `C[C@@H]1CCCCO[C@H](CN(C)S(=O)(=O)c2ccc(F)cc2)[C@@H](C)CN([C@@H](C)CO)C(=O)c2cc(NC(=O)Nc3cccc4ccccc34)ccc2O1`, the cytotoxicity call was “inactive”.

On to `COc1ccc(S(=O)(=O)Nc2ccc3c(c2)CC(=O)N([C@H](C)CO)C[C@@H](C)[C@@H](CN(C)Cc2ccc(-c4ccccc4)cc2)O3)cc1`, for which the cytotoxicity call is “active”.

Turning to `C[C@H]1CN([C@@H](C)CO)C(=O)Cc2cc(NC(=O)Nc3ccc(C(F)(F)F)cc3)ccc2O[C@@H]1CN(C)C(=O)Nc1ccc(C(F)(F)F)cc1`, the cytotoxicity call is “inactive”.

`Cc1noc(C)c1S(=O)(=O)N(C)C[C@@H]1Oc2ccc(NS(=O)(=O)c3cn(C)cn3)cc2CC(=O)N([C@H](C)CO)C[C@@H]1C`: the cytotoxicity call is “inactive”.

Regarding `Cc1ccc(S(=O)(=O)N2C[C@@H](O)COC[C@H]3O[C@H](CC(=O)NCc4ccc(C(F)(F)F)cc4)CC[C@@H]32)cc1`, the cytotoxicity call was “inactive”.

Take `Cc1ccc(C(=O)c2ccc(Oc3ccccc3)cc2)cc1`: the cytotoxicity call is “inactive”.

In the case of `C[C@@H]1CN([C@H](C)CO)C(=O)c2cc(C#Cc3ccccc3)cnc2O[C@@H]1CN(C)C(=O)CCN1CCCCC1`, the cytotoxicity call is “inactive”.

With `O=C1N[C@H](Cc2c[nH]c3ccccc23)COC(=O)[C@@H](Cc2ccc(F)cc2)CCC=CC[C@@H]1CC(=O)N(CCO)Cc1ccccc1`, the cytotoxicity call is “inactive”.

For the compound `COc1cc([C@@H](O)CO)ccc1OS(=O)(=O)O`, the cytotoxicity call was “inactive”.

For the compound `O=C(CN1CCOCC1)N[C@@H]1CC[C@H](CCNC(=O)Nc2cc(F)ccc2F)O[C@H]1CO`, the cytotoxicity call was “inactive”.

On to `C[C@@H]1CN([C@H](C)CO)C(=O)Cc2cc(NC(=O)Cn3cnnn3)ccc2O[C@@H]1CN(C)S(=O)(=O)c1cn(C)cn1`, for which the cytotoxicity call was “inactive”.

On to `CC(C)NC(=O)N(C)C[C@H]1Oc2ccc(NS(=O)(=O)c3ccccc3)cc2C(=O)N([C@@H](C)CO)C[C@@H]1C`, for which the cytotoxicity call was “inactive”.

For `C[C@H](CO)N1C[C@H](C)[C@@H](CN(C)C(=O)Nc2ccc3c(c2)OCO3)Oc2ccc(NC(=O)C3CC3)cc2CC1=O`, the cytotoxicity call was “inactive”.

As for `C[C@@H]1CN([C@@H](C)CO)C(=O)Cc2cc(NC(=O)Nc3cccc4ccccc34)ccc2O[C@@H]1CN(C)Cc1ccc(Oc2ccccc2)cc1`, the cytotoxicity call is “inactive”.

As to `C[C@@H]1CCCCO[C@H](CN(C)S(C)(=O)=O)[C@@H](C)CN([C@H](C)CO)C(=O)c2cc(NS(=O)(=O)c3ccccc3)ccc2O1`, the cytotoxicity call is “inactive”.

In the case of `Nc1nc(N)c2nc(CNc3ccc(C(=O)NC(CCC(=O)O)C(=O)O)cc3)cnc2n1` (configuration not stated), the cytotoxicity call is “active”.

Take `O=C(C1=C[C@@H](c2ccsc2)C[C@@H](OCCCCO)O1)N1CCN(Cc2ccc3c(c2)OCO3)CC1`: the cytotoxicity call was “inactive”.

On to `CC(C)C#Cc1ccc2c(c1)O[C@H](CN(C)S(=O)(=O)c1cn(C)cn1)[C@@H](C)CN([C@@H](C)CO)S2(=O)=O`, for which the cytotoxicity call is “inactive”.

Turning to `COc1ccc(C#Cc2ccc3c(c2)[C@]2(C(=O)N3)[C@H](C(=O)N3CCN(c4ncccn4)CC3)[C@H]3C(=O)O[C@H](c4ccccc4)[C@H](c4ccccc4)N3[C@@H]2c2ccccc2OCCO)cc1`, the cytotoxicity call is “inactive”.

Turning to `C[C@@H]1CN([C@@H](C)CO)C(=O)c2cc(NS(=O)(=O)c3ccccc3)ccc2O[C@@H](C)CCCCO[C@@H]1CN(C)S(=O)(=O)c1ccc(Cl)cc1`, the cytotoxicity call is “inactive”.

Take `C[C@H]1CN([C@@H](C)CO)C(=O)Cc2cc(NC(=O)Nc3cccc4ccccc34)ccc2O[C@H]1CN(C)Cc1ccccc1`: the cytotoxicity call was “inactive”.

Regarding `C[C@@H]1CN([C@H](C)CO)C(=O)c2cccc(NS(=O)(=O)c3cccs3)c2O[C@@H]1CN(C)S(=O)(=O)c1ccccc1`, the cytotoxicity call is “inactive”.

Regarding `COc1ccc(S(=O)(=O)N(C)C[C@H]2Oc3ccc(NC(=O)c4ccncc4)cc3CC(=O)N([C@H](C)CO)C[C@@H]2C)cc1`, the cytotoxicity call is “inactive”.

Consider `O=C(CN1CCOCC1)N[C@@H]1CC[C@H](CCNC(=O)Nc2cc(F)ccc2F)O[C@@H]1CO`, for which the cytotoxicity call is “inactive”.

Consider `COCC(=O)N1CC[C@@H](O)[C@@H]1Cc1cnn(C)c1`, for which the cytotoxicity call was “inactive”.

Consider `COc1ccc(S(=O)(=O)Nc2ccc3c(c2)C(=O)N([C@H](C)CO)C[C@@H](C)[C@@H](CN(C)Cc2ccc(Cl)c(Cl)c2)O3)cc1`, for which the cytotoxicity call is “inactive”.

Consider `CC(C)NC(=O)N(C)C[C@@H]1Oc2ccc(NC(=O)NC3CCCCC3)cc2C(=O)N([C@@H](C)CO)C[C@H]1C`, for which the cytotoxicity call is “inactive”.

Regarding `C[C@@H]1CN([C@@H](C)CO)C(=O)Cc2cc(NC(=O)Nc3ccc(C(F)(F)F)cc3)ccc2O[C@@H]1CN(C)Cc1ccc2c(c1)OCO2`, the cytotoxicity call was “active”.

As to `C[C@@H]1CCCCO[C@H](CN(C)C(=O)Nc2ccccc2)[C@H](C)CN([C@@H](C)CO)C(=O)c2cc(NC(=O)Nc3ccc(F)cc3)ccc2O1`, the cytotoxicity call is “inactive”.

Take `O=C(C[C@H]1C=C[C@H](NC(=O)Cc2ccccn2)[C@@H](CO)O1)NCCCN1CCOCC1`: the cytotoxicity call was “inactive”.

Turning to `CCCNC(=O)c1cc2c(c(-c3cccc(-c4cccc(OC)c4)c3)n1)[C@H](CCO)N([S@@](=O)C(C)(C)C)C2`, the cytotoxicity call is “inactive”.

Regarding `C[C@@H]1CN([C@@H](C)CO)C(=O)Cc2cc(NC(=O)Nc3ccc(C(F)(F)F)cc3)ccc2O[C@H]1CN(C)CC1CCCCC1`, the cytotoxicity call was “active”.

In the case of `CC(C)=CCCC(C)=CCO`, the cytotoxicity call is “active”.
